# Screens deposited in PubChem BioAssay by National Center for Advancing Translational Sciences (NCATS).
# In the library only some 9.5% were active in any assay of this set; here they are far more common.
# Pf growth 48h – inhibits P. falciparum growth in the first generation, 48 h. P. falciparum luciferase growth in erythrocytes, 48 h. Potency, µM (series often up to 28.7 µM), hits mostly inhibitors. hit rate 5.9% among 310,000. AID 504832
#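 Luciferase-expressing parasites in RBCs, 2% Hct / 0.1% parasitemia final; RPMI 1640 + 0.5% Albumax; 37 C, 5% CO2, one generation; luminescence read-out, lower signal = inhibition.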
# NS1 inh – influenza NS1 inhibition. Potency, µM (titrated, usually from 46.1 µM). hit rate 0.4% among 270,000. AID 2326; calls by dose curve; further: actives are rising curves; nearly all actives have a fitted effect of over 50% in size
#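 Compounds were scored for reversing the slow growth caused by influenza A NS1 in S. cerevisiae, measured by optical density at 600 nm. Assay medium contained 2% galactose at pH 6.0; NS1-free yeast of the same strain were the positive control.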
# Pf growth 96h – P. falciparum growth inhibition at 96 hour, primary screen for plastid delayed-death inhibitors; P. falciparum luciferase reporter growth, 96 h; Potency, µM (highest dose often 28.7 µM), usual class: inhibitors; hit rate 6.9% among 320,000
#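 P. falciparum expressing integrated firefly luciferase grown in erythrocytes (2% hematocrit, 0.05% parasitemia final) with compounds for 96 hours at 37 C, 5% CO2. Growth inhibition read as loss of luminescence after adding luciferase detection reagent.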
# SARS PLpro yeast – inhibitors of SARS-CoV papain-like protease in yeast. S. cerevisiae expressing SARS-CoV PLpro, growth rescue. Potency, µM (highest dose often 32.9 µM), hits mostly activators. hit rate 0.19% among 330,000; calls by dose curve; further: nearly all actives have a fitted effect of over 55% in size
# RE007 growth inh – less growth of the S. pombe RE007 Vpr strain; S. pombe RE007 Vpr strain, BacTiter-Glo ATP luminescence, 24 h; Potency, µM (titrated, usually from 92.2 µM), actives largely listed as inhibitors; hit rate 0.21% among 360,000; active means well fitted falling curve with a large enough effect; inconclusive means small, poorly fitted or top-dose-only effect; inactive means no such curve, though single readings can be large or run the other way; further: nearly all actives have a fitted effect of over 50% in size
#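 Fission yeast strain RE007, carrying one chromosomally integrated HIV-1 vpr copy, was seeded at OD 0.01 in PMG+AL medium with 23 nL pinned compound. After 24 h at 30 °C and 99% humidity, viability was read by BacTiter-Glo luminescence.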
# Hits are given with their value; – = inactive; ? = inconclusive; · = no result given; [ ] = remark or other dose. Unless noted, the call rests on the fitted dose curve; in most records, active means well fitted inhibition curve with a large enough effect; inconclusive means small, poorly fitted or top-dose-only effect, or another doubt; inactive means no such curve, though single readings can be large or run the other way.
SMILES,Pf growth 48h,NS1 inh,Pf growth 96h,SARS PLpro yeast,RE007 growth inh
CC(S)C(=O)NCC(=O)O (stereo unspecified),–,·,–,·,·
CCc1noc(C)c1C(=O)NNC(=O)COc1ccc(Br)cc1,?,–,–,–,–
CCOC(=O)N1CCN(C(=O)CSc2nc3c([nH]c4ccccc43)c(=O)n2CC)CC1,?,–,–,·,–
O=C(c1ccc(-c2nc3ccccc3s2)o1)N1CCN(c2ccccc2O)CC1,?,–,5.2µM,–,–
Nc1c2ccccc2nc2ccccc12,5.2µM,–,4.7µM,–,?
Cc1ccc(CNC(=O)c2sc3ccc(S(=O)(=O)N4CCCCC4)cc3c2N)cc1,–,–,?,–,·
O=C(COC(=O)C1CCCCC1C(=O)N1CCc2ccccc21)NCc1ccco1 (stereo unspecified),12µM,–,–,–,–
C[n+]1cccc(C(=O)NNC(=O)C23CC4CC(CC(C4)C2)C3)c1,–,·,–,–,–
Cc1ccc(Sc2nc(-c3ccccc3)nnc2C(F)(F)F)cc1,13µM,–,–,–,–
COc1cc(NC(=O)CCc2c(C)noc2C)c(C(=O)O)cc1OC,·,·,·,·,–
O=C(CCN1C(=O)/C(=C\c2ccccc2Cl)SC1=S)N1CCN(c2ccccc2)CC1,–,–,?,–,–
COc1ccccc1NC(=O)N1c2ccc(F)cc2CCC1C (stereo unspecified),–,–,4.7µM,–,–
C=C(C)CSc1nnc(CCCCCNC(=O)OC(C)(C)C)o1,–,–,–,–,–
CCCCn1c(N)c(N(CC(C)C)C(=O)CSCc2ccc(Cl)c(Cl)c2)c(=O)[nH]c1=O,12µM,·,?,–,–
Cc1cccc(OCCn2c(=S)[nH]c3ccccc32)c1,?,–,13µM,–,–
Cc1ccc[n+](CC(=O)c2ccc(-c3ccccc3)cc2)c1,–,–,?,–,–
COc1ccc(C(C)=O)cc1COC(=O)c1ccc(OCc2c(C)noc2C)cc1,?,–,8.3µM,–,–
COc1cccc(/C=N/NC(=O)c2cc3c(OC)cccc3[nH]2)c1OC,–,–,–,–,·
O=C(CCNC(=O)c1ccccc1Cl)Nc1ccc2c(c1)OCCO2,·,·,·,·,–
COc1cccc(OCCn2cc(C(C)=O)c3ccccc32)c1,9.3µM,–,?,–,–
Cc1c(C)c2ccc(OCC(=O)N3CCN(C(=O)C4COc5ccccc5O4)CC3)cc2oc1=O (stereo unspecified),–,–,?,–,–
CC(=O)c1c(C)[nH]c(C(=O)Nc2ccc(C)c(S(=O)(=O)N(C)C)c2)c1C,–,·,–,–,–
COc1ccccc1OCCn1cc(C(=O)c2ccco2)c2ccccc21,12µM,–,?,–,–
COc1ccc(/C=C/C(=O)c2ccc3ccccc3c2O)cc1CN1CCOCC1,–,–,12µM,–,–
CC(=O)n1nc(-c2ccccc2)nc1NCc1cccs1,–,–,?,–,–
SMILES,Pf growth 48h,NS1 inh,Pf growth 96h,SARS PLpro yeast,RE007 growth inh
Cc1cc(=O)oc2cc(OCC(=O)N3CCN(C(=O)C4COc5ccccc5O4)CC3)ccc12 (stereo unspecified),?,–,13µM,–,–
O=C(NCCC1=CCCCC1)c1ccc(Cl)c(S(=O)(=O)N2CCOCC2)c1,5.9µM,–,–,–,–
Cc1oc(-c2ccccc2Cl)nc1CN(C)C(C)c1ccon1 (stereo unspecified),–,–,?,–,–
Cc1ccc(S(=O)(=O)NC(CC(=O)O)c2cccs2)cc1 (stereo unspecified),–,–,–,–,–
CCCCCNC(=O)c1ccc2c(=O)n(CCCN3CCCC3=O)c(=S)[nH]c2c1,5.9µM,·,10µM,–,–
O=C(N/N=C/c1ccccn1)c1ccc([N+](=O)[O-])cc1,?,·,8.3µM,–,–
CCc1nc2c(OCc3ccc(Cl)cc3Cl)cccn2c1N(C)C(=O)CC(C)C,·,·,·,·,–[18.4 µM]
c1ccc(CN2CCCC3(CCCN(Cc4nc(CC5CC5)no4)C3)C2)cc1 (stereo unspecified),–,–,–,–,–
COc1cc(/C=C/C(=O)N(C)CC(=O)Nc2ccccc2Br)cc2c1OCCO2,8.3µM,·,?,–,–
CCc1cc(C(=O)N/N=C/c2ccc(O)cc2)c2ccccc2n1,–,–,–,–,–
COc1ccc(-c2[nH]ncc2CNCCCSC)cc1F,–,–,5.22µM,–,–
CC(=O)N1CCN(S(=O)(=O)c2cccc(C(=O)NCCC3=CCCCC3)c2)CC1,–,·,8.3µM,–,–
Cc1c(C(=O)N(C)Cc2ccccc2)oc2ccc(S(=O)(=O)N3CCCC3)cc12,?,–,?,–,–
Cc1cc(S(=O)(=O)NCCN2CCOCC2)ccc1Cl,·,–,–,–,–
CN(C)C(=O)c1ccc(NC(=O)c2cccc(S(=O)(=O)N3CCCCCC3)c2)cc1,?,·,5.2µM,–,–
CCCCCCCCCC(=O)O[C@H]1CC[C@H]2[C@@H]3CCC4=CC(=O)CC[C@]4(C)[C@H]3CC[C@]12C,12µM,·,8.5µM,·,·
C=C1[C@@H](C)C2[C@H](Cc3ccccc3)NC(=O)[C@]23OC(=O)CC[C@H](O)CCC[C@H](C)C/C=C/[C@H]3[C@@H]1O (stereo partly specified),0.93µM,–,0.37µM,–,·
Cc1ccccc1OCCn1cc(C(=O)O)c2ccccc21,–,·,–,–,–
Cc1cccc(NC(=S)NC2CC3CCCC(C2)N3Cc2cccs2)c1 (stereo unspecified),?,–,10µM,–,–
CN1CCN(c2ccc(NC(=O)c3cc4ccccc4o3)cc2)CC1,–,–,–,–,–
CC(=O)c1c(C)[nH]c(C(=O)Nc2ccc(Cl)c(S(=O)(=O)N3CCOCC3)c2)c1C,4.1µM,–,4.1µM,?,–
CCOc1ccc(CNC(=O)CCS(=O)(=O)c2ccc3c(c2)oc(=O)n3C)cc1,–,–,?,–,–
O=C(NCc1cccs1)C1C(=O)Nc2ccccc2C(=O)N1Cc1ccccc1 (stereo unspecified),·,·,·,·,–
Cc1ccc(OCCn2c(=S)[nH]c3ccccc32)c(C(C)C)c1,12µM,–,–,–,–
Cc1ccc(/C=C2\SC(=S)N(CCCC(=O)N3CCOCC3)C2=O)cc1,13µM,–,–,–,–
Cn1c(=O)n(CC(N)=O)c(=O)c2c1nc(Br)n2Cc1ccccc1,–,–,2.08µM,–,–
COc1ccc(OC)c2[nH]c(C(=O)N/N=C/c3ccccc3O)cc12,·,–,?,–,·
